In the library only some 15% were active in any assay of this set; here they are far more common.
SARS PLpro yeast – SARS-CoV PLP inhibition in yeast. S. cerevisiae expressing SARS-CoV PLpro, growth rescue. Potency, µM (top dose mostly 32.9 µM), for inactives: at the top dose activity, positive = growth rescue, usual class: activators. actives 0.19% (n = 330,000); calls by dose curve; also: potency is read from the fitted curve at half-maximal effect; 0% is about no effect; nearly all actives have a fitted effect of over 55% in size
Pf growth 48h – P. falciparum growth inhibition at 48 hours (one generation) | Potency, µM (series often up to 28.7 µM), for inactives: top-dose activity change, negative = inhibition, hits mostly inhibitors | actives 5.9% (n = 310,000) | P. falciparum luciferase growth in erythrocytes, 48 h; also: potency is read from the fitted curve at half-maximal effect; % is scaled to controls: 0 for no effect and ±100 for the full control effect
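In quantitative HTS format, infected erythrocytes bearing luciferase-reporter parasites were treated for a single generation at 37 C. Luminescence after adding detection reagent served as the growth measure.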
Pf growth 96h – P. falciparum growth inhibition at 96 hour, primary screen for plastid delayed-death inhibitors | AID 504834 | P. falciparum luciferase reporter growth, 96 h | actives 6.9% (n = 320,000) | Potency, µM (titrated, usually from 28.7 µM), without a hit: at the top dose activity change, negative = inhibition, actives largely listed as inhibitors; also: potency is read from the fitted curve at half-maximal effect; % is scaled to controls: 0 for no effect and ±100 for the full control effect
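Compounds incubated with erythrocytes infected by luciferase-expressing P. falciparum (2% hematocrit, 0.05% parasitemia final) for 96 hours, 37 C in 5% CO2. Growth inhibition scored as decreased luciferase luminescence.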
HCV inhibitor – blocks hepatitis C virus | actives 3.4% (n = 340,000) | Potency, µM (highest dose often 41.8 µM), for the others: at the highest dose activity change, negative = inhibition, hits mostly inhibitors | Huh7.5.1 HCVcc-Cre infection, luciferase reporter, 44 h; also: potency is read from the fitted curve at half-maximal effect; % is scaled to controls: 0 for no effect and ±100 for the full control effect
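Reporter virus HCVcc-Cre (~0.5 moi) infects cells exposed to compound; seeding density 1,000 cells/well with 4 h settling beforehand. Luminescence, 15 sec read, taken 44 h post-infection following a 15 min RT substrate incubation.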
HCMV inh – inhibitors of human cytomegalovirus; actives 4.5% (n = 410,000); HFF cells, HCMV-luciferase reporter, 72 h; hits give low values; activity change, negative = inhibition, % at 57.5 µM; in the data active = activity change below about -60%; inconclusive = no clear call, values can overlap the other calls; inactive = above about -39%; also: % is scaled to controls: 0 for no effect and ±100 for the full control effect
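After 16 h attachment at 37C, HFF cells received test compound and HCMV-luciferase (1 PFU/cell); reporter luminescence read 72 h later, data normalized against buffer-only and known inhibitor Salinomycin.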
Sm TGR inh – S. mansoni TGR enzyme inhibition | actives 3% (n = 360,000) | purified TGR, DTNB reduction, TNB absorbance 405 nm | Q962Y6 | Potency, µM (doses to about 114 µM), without a hit: top-dose activity change, negative = inhibition, most hits filed as inhibitors; also: potency is read from the fitted curve at half-maximal effect; % is scaled to controls: 0 for no effect and ±100 for the full control effect; nearly all actives have a fitted effect of over 60% in size
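Kinetic colorimetric format: TGR-catalysed, NADPH-driven DTNB reduction monitored via TNB absorbance. Enzyme dispensed at 20 nM; compound exposure 15 min at room temperature before reaction start.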
The depositor's hits bear a star; ! = not confirmed by another sample; [ ] = dose if it differs, or a comment. Unless noted, calls follow the shape of the dose curve; as a rule, active = well fitted curve in the direction sought with a large enough effect; inconclusive = small, poorly fitted or top-dose-only effect, or another doubt; inactive = no such curve, though single readings can be large; an effect the other way counts as inactive or inconclusive.

Results for CC(C)N1C(=O)S/C(=C/c2ccc(Sc3nc4ccccc4[nH]3)o2)C1=O ?
SARS PLpro yeast: -17%; Pf growth 48h: inconclusive; Pf growth 96h: inconclusive; HCV inhibitor: 10µM*; HCMV inh: -85*; Sm TGR inh: -22%

What do the screens show for `O=C(NCCCO)C(=O)NCc1ccccn1`?
SARS PLpro yeast: 1%; Pf growth 48h: 9%; Pf growth 96h: 22%; HCV inhibitor: 5%; HCMV inh: -32; Sm TGR inh: -3%

Results for Cc1nc(SCC(=O)Nc2nc3ccccc3s2)n[nH]1 ?
SARS PLpro yeast: -1%; Pf growth 48h: 51%; Pf growth 96h: inconclusive; HCV inhibitor: inconclusive; HCMV inh: 25; Sm TGR inh: 7%

Results for Cc1ccc(C(=O)c2sc(Nc3ccccc3)c(S(=O)(=O)c3ccccc3)c2N)c(C)c1 ?
HCMV inh: 9; Sm TGR inh: 5%

How did COc1ccc(-c2onc(C)c2C)cc1S(=O)(=O)NCC(C)c1ccccc1 (centres undefined) do in these assays?
HCMV inh: -26; Sm TGR inh: 5%

Results for COc1ccc(-c2nc(CSCC(=O)NCCC(C)C)c(C)o2)cc1OC ?
HCMV inh: 1; Sm TGR inh: -26%

Results for FC(F)(F)c1ccc(/C=N/n2c(COc3ccccc3)n[nH]c2=S)cc1 ?
SARS PLpro yeast: -3%; Pf growth 48h: -26%; Pf growth 96h: -27%; HCV inhibitor: 1%; HCMV inh: -66*; Sm TGR inh: -15%

Results for O=C(O)c1cccc(Nc2nc(-c3ccc([N+](=O)[O-])cc3)nc3ccccc23)c1 ?
SARS PLpro yeast: 0%; Pf growth 48h: -35%; Pf growth 96h: 1%; HCV inhibitor: 0%; HCMV inh: -71*; Sm TGR inh: 1%

Results for COc1ccc(C2=NC3(CCCCCC3)N(CC(=O)Nc3cccc(Cl)c3)C2=O)cc1 ?
HCMV inh: -91*; Sm TGR inh: -1%

Results for Cn1c2ccccc2c2c(C(=O)NCC3CCCO3)cn(C3CCCC3)c(=O)c21 (centres undefined) ?
SARS PLpro yeast: -2%; Pf growth 48h: inconclusive; Pf growth 96h: 4.1µM*; HCV inhibitor: inconclusive; Sm TGR inh: -25%

What do the screens show for `CCCCN(CCCC)CCNC(=O)Cn1nc(CC)n2c(cc3sc(C)cc32)c1=O`?
HCMV inh: inconclusive; Sm TGR inh: -4%

What do the screens show for `CCCn1c(-c2ccc(C(=O)OC)cc2)nc2c1c(=O)[nH]c(=O)n2Cc1ccccc1`?
SARS PLpro yeast: 0%; Pf growth 48h: 9%; Pf growth 96h: 5%; HCV inhibitor: -9%; HCMV inh: -20; Sm TGR inh: -1%

Results for Cc1ccc(Cn2c(SCc3cccnc3)nc3c2c(=O)n(C)c(=O)n3C)cc1 ?
SARS PLpro yeast: 4%; Pf growth 48h: 1%; Pf growth 96h: 21%; HCV inhibitor: inconclusive; HCMV inh: 33; Sm TGR inh: -5%

How did CCn1cc(CNC(=O)c2ccc(Cl)c([N+](=O)[O-])c2)c(C)n1 do in these assays?
SARS PLpro yeast: inconclusive; Pf growth 48h: -26%; Pf growth 96h: 15µM*; HCV inhibitor: 11%; HCMV inh: -18; Sm TGR inh: -5%

What do the screens show for `Cn1cc(S(=O)(=O)NC[C@H]2O[C@@H](n3cnc4c(N)ncnc43)[C@H](O)[C@@H]2O)cn1`?
SARS PLpro yeast: -2%; HCV inhibitor: 3%; HCMV inh: -12

Results for COc1cc(-c2nc3cnccn3c2Nc2ccc(C(C)C)cc2)ccc1O ?
SARS PLpro yeast: 7%; Pf growth 48h: inconclusive; HCV inhibitor: inconclusive; HCMV inh: -92*!; Sm TGR inh: -9%

What do the screens show for `CCCSc1nc2cc(C)c(C)cc2n1CC(C)O` (centres undefined)?
SARS PLpro yeast: -2%; Pf growth 48h: 31%; Pf growth 96h: 27%; HCV inhibitor: -11%; HCMV inh: -11; Sm TGR inh: 1%

How did Clc1ccc(-n2nnnc2Sc2ncnc3sccc23)cc1 do in these assays?
HCV inhibitor: inconclusive; HCMV inh: -81*

What do the screens show for `CCOc1ccccc1N(CC(=O)Nc1ccccc1C(=O)O)S(C)(=O)=O`?
SARS PLpro yeast: -2%; Pf growth 48h: -26%; Pf growth 96h: inconclusive; HCV inhibitor: -1%; HCMV inh: 55; Sm TGR inh: -22%

Results for CCOC(=O)c1nnn(C(CC)C(=O)Nc2ccc(F)cc2)c1C(=O)OCC (centres undefined) ?
HCMV inh: 10; Sm TGR inh: 3%

What do the screens show for `C[n+]1c(-c2ccccc2)cc2c(=Cc3ccc([N+](=O)[O-])cc3)c3ccccc3n21`?
HCV inhibitor: inconclusive; HCMV inh: -101*

What do the screens show for `O=C(CSc1nc2c([nH]c3ccccc32)c(=O)n1-c1cccc(Cl)c1)N1CCOCC1`?
SARS PLpro yeast: 10%; Pf growth 48h: -20%; Pf growth 96h: inconclusive; HCV inhibitor: inconclusive; HCMV inh: -93*!; Sm TGR inh: -10%

How did COc1ccc(S(=O)(=O)N2CCc3ccccc32)cc1OC do in these assays?
SARS PLpro yeast: 7%; Pf growth 48h: 19%; Pf growth 96h: 129%; HCV inhibitor: 1%; HCMV inh: -22; Sm TGR inh: 3%

How did Cc1ccc(-n2c(C)cc(C(=O)CSc3nncs3)c2C)cc1 do in these assays?
SARS PLpro yeast: -13%; Pf growth 48h: 140%; Pf growth 96h: 8%; HCV inhibitor: inconclusive; HCMV inh: -71*; Sm TGR inh: -14%

How did CCC(=O)Nc1cccc(C2=NOC3(C2)C[C@@H](C(N)=O)N(C(=O)c2ccccc2C(=O)c2ccccc2)C3)c1 (some centres undefined) do in these assays?
SARS PLpro yeast: 2%; Pf growth 48h: inconclusive; Pf growth 96h: inconclusive; HCV inhibitor: 2%; HCMV inh: -12; Sm TGR inh: -7%

What do the screens show for `Cc1ccc(C(=O)NNC(=S)Nc2cccc3ccccc23)s1`?
SARS PLpro yeast: 1%; Pf growth 48h: 107%; Pf growth 96h: 1%; HCV inhibitor: 9%; HCMV inh: 68; Sm TGR inh: 31%

How did Cc1nc(N2CCN(C(=O)c3ccco3)CC2)c2c3c(sc2n1)CC(C)CC3 (centres undefined) do in these assays?
SARS PLpro yeast: -6%; Pf growth 48h: inconclusive; Pf growth 96h: inactive; HCV inhibitor: 13µM*; HCMV inh: inconclusive; Sm TGR inh: 0%

What do the screens show for `CSc1ccccc1OCc1cc(C(=O)N(C)CCn2nc(C)cc2C)no1`?
SARS PLpro yeast: -3%; Pf growth 48h: -15%; Pf growth 96h: -29%; HCV inhibitor: -7%; HCMV inh: 13; Sm TGR inh: 0%

Screening results (PubChem BioAssay)
